This note sets out measurements from PubChem BioAssay AID588726 (The Scripps Research Institute Molecular Screening Center, 2011).

Values joined by “and” are separate entries in the source; they are usually repeats but may differ in a detail not shown here. Equal values may be shown once. The campaign covered roughly 360,000 compounds. About 8,200 (2.3%) were called active. Cut-off read from the data, not from the text of the source: active = inhibition above about 27%; inactive = the rest. Shown is part of a subset that was picked to be rich in actives.

Sequence of Fructose-bisphosphate aldolase (Mycobacterium tuberculosis (strain ATCC 25618 / H37Rv)) (P9WQA3 whole entry, looked up): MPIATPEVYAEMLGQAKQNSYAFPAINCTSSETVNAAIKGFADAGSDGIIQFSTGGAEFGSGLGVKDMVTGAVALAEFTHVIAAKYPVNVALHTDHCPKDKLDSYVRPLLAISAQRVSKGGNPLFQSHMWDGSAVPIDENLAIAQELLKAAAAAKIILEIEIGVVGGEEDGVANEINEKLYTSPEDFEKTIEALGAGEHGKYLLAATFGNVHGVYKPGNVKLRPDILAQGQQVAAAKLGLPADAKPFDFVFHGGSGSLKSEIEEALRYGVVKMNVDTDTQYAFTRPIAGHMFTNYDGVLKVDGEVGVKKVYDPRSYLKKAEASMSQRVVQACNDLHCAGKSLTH

This experiment concerns the target Fructose-bisphosphate aldolase (Mycobacterium tuberculosis (strain ATCC 25618 / H37Rv)) (UniProt P9WQA3). The experiment is described as follows: M. tuberculosis aldolase activity blockers – biochemical, fluorescence, strain H37Rv, primary screen (AID 588726).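 Note: 0% = vehicle and 100% = reference inhibitor.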 Particulars: purified M. tuberculosis FBA, fluorescence read-out, at 1 µM, hits give high values.
Consider `O=C(NCc1cccnc1)c1cc(S(=O)(=O)N2CCOCC2)c(Cl)cc1Cl`, for which the inhibition is -0.2% (inactive). In the case of `O=C(COc1ccc(Cl)cc1)Nc1ccc2oc(=O)ccc2c1` it was 2.76% (inactive). For the molecule `C/C(=N\NC(=O)c1ccc(CSc2nc(C)cc(C)n2)cc1)C1CCCCC1`, the inhibition was -4.8% (inactive).

Consider `CCOc1c2ccc(C(=O)NC3CCCc4ccccc43)cc2nn1CC` (stereo not given), for which the inhibition is 42.8% (active). In the case of `CN(C)/C=N/c1cc(=O)n(C)c(=O)n1CC1CC1` it was -0.52% (inactive); in that of `CCOc1ccccc1C1CC(c2ccc(Cl)cc2)Nc2nc(N)nn21` (stereo not given), 4.25% (inactive); in that of `COC(=O)c1cc(CNC(=O)CC(C)c2ccccc2)ccc1OC` (stereo not given), -0.38% (inactive).

On to `COc1ccc(C)cc1NC(=O)c1[nH]c(C)c(C(C)=O)c1C`, for which the inhibition was 0.08% (inactive).

As for `COc1ccc2oc(=O)c(C(=O)NCc3ccccn3)cc2c1`, the inhibition is 82.7% (active). With `CC(C)[C@@H](C(=O)O)N(Cc1cccc(CN([C@H](C(=O)O)C(C)C)S(C)(=O)=O)c1)S(C)(=O)=O`, the inhibition is 5.75% (inactive). Consider `Cc1nnc(NC2=NCCCCC2)o1`, for which the inhibition is 2.72% (inactive). The value for `CCCCC(CC(C)O)c1n[nH]c(=S)n1-c1ccccc1` (stereo not given) was 2% (inactive). The value for `O=C1[C@@H](c2ccccc2)[C@@H](c2ccccc2)N1c1cccnc1` was 4.74% (inactive). Consider `COc1ccc(CCNC(=O)C(=O)NCC2OCCN2S(=O)(=O)c2ccc(OC)c(C)c2)cc1` (stereo not given), for which the inhibition was -0.91% (inactive). The value for `O=C(O)CC(Cn1cnnn1)c1ccccc1` (stereo not given) was 3.12% (inactive); that for `CCc1ccc(N2CC(C(=O)NC3=NCCS3)CC2=O)cc1` (stereo not given) was 4.59% (inactive); that for `CCc1nc2c(OCC(=O)C(C)(C)C)cccn2c1N(C)C(=O)c1ccccc1F` was -0.18% (inactive). Regarding `CCN(CC)S(=O)(=O)c1ccc(-c2cn3ccc(C)cc3n2)cc1`, the inhibition is 140% (active). The value for `CCN(C(=O)COC(=O)CCC(=O)c1cccs1)C1CCCCC1` was 4.65% (inactive); that for `CCn1c(CSc2nc(C)cc(C)n2)nnc1SCC(N)=O` was -3.73% (inactive). In the case of `COc1ccccc1C(=O)Nn1c(-c2cccs2)nc2ccccc2c1=O`, the inhibition was 0.05% (inactive).

With `O=C(Nc1ncc2c(n1)CC(c1ccco1)CC2=O)c1ccc(Cl)cc1` (stereo not given), the inhibition is -1.48% (inactive).

With `CC1COC2C(O1)N(S(C)(=O)=O)CCN2S(C)(=O)=O` (stereo not given), the inhibition was -0.44% (inactive). For the molecule `N#CC1(Nc2ccc3c4c(cccc24)CC3)CCCCC1`, the inhibition was 48% (active). The value for `Cc1ccc(OCC(=O)c2cc(C)n(Cc3ccco3)c2C)c([N+](=O)[O-])n1` was -5.32% (inactive); that for `O=C(CCc1n[nH]c(=O)[nH]c1=O)N/N=C/c1ccc(Br)o1` was 4.62% (inactive); that for `COc1ccc(S(=O)(=O)N2CCC(C(=O)NCCC(=O)NCCc3cccc(F)c3)CC2)cc1` was 3.06% (inactive).

Regarding `N#CCc1ccc(NC(=O)c2ccccc2C(=O)Nc2ccc(CC#N)cc2)cc1`, the inhibition is 1.02% (inactive).

Turning to `CCC(C)(C(=O)NC1CCCC1)N(C(=O)CNC(C)=O)c1ccc(C)cc1` (stereo not given), the inhibition is 1.41% (inactive).

Consider `COc1ccc([C@H]2N[C@]3(CCCN(Cc4ccco4)C3=O)[C@H]3C(=O)N(C)C(=O)[C@@H]23)cc1`, for which the inhibition is -1.27% (inactive). In the case of `CCCSc1ncccc1C(=O)O` it was 0.16% (inactive); in that of `CC(C)n1ncc2c(C(=O)NCc3ccccc3CN(C)C)cc(C3CC3)nc21`, 29.8% (active); in that of `COc1ccc2c(c1)cc1n2CCN=C1NN`, 41.9% (active). As for `O=C(Nc1c(Cl)cccc1Cl)C1CCC1`, the inhibition is 5.25% (inactive). In the case of `O=[N+]([O-])c1ncc(Br)cc1Nc1ccccc1` it was -5.84% (inactive); in that of `CCCc1nc2oc3c(OCC)ncnc3c2c2c1COC(C)(C)C2`, -1.08% (inactive); in that of `Cc1cc(Cl)ccc1OCCCC(=O)NCc1ccccn1`, 1.44% (inactive). In the case of `CCOc1cc(-c2noc(CCC(=O)N3CCOCC3)n2)ccc1OC` it was 1.37% (inactive). In the case of `COc1cccc2cc(C(=O)N(C)C)c(=O)oc12` it was -1.37% (inactive); in that of `COC(=O)c1c(C(=O)OC)c(-c2cccc(C)c2)n2c1CS(=O)C2` (stereo not given), -0.62% (inactive); in that of `COC(=O)C1=CN(C)C=C(C(=O)OC)C1c1ccc(Cl)cc1Cl`, 12.4% (inactive).

With `OC(Cn1c2ccccc2c2ccccc21)C[n+]1ccccc1` (stereo not given), the inhibition is -1.64% (inactive).

`CCCCCCN1C[C@H](O)[C@@H](n2cc(C3CC3)nn2)C[C@@H]1c1ccc(Cl)cc1`: the inhibition is 0.57% (inactive). `CCOC(=O)N1CCC(NC(=O)Cn2cc3c(n2)CCCCC3)CC1`: the inhibition is 3.04% (inactive). With `CCOc1ccc(S(=O)(=O)N2CCCC(C(=O)N3CCC(C(N)=O)CC3)C2)cc1Cl` (stereo not given), the inhibition was 2.08% (inactive). On to `CCCn1nc(NS(=O)(=O)c2ccccc2)c2cc3cc(C)ccc3nc21`, for which the inhibition is -1.36% (inactive). In the case of `COc1cc(OC)c(C2=NOC(C(=O)Nc3c(C)n(C)n(-c4ccccc4)c3=O)C2)cc1Cl` (stereo not given) it was -0.74% (inactive); in that of `COC(=O)[C@@H]1C[C@@]2(O)[C@@H](O)[C@@H](O)[C@@H](O)C[C@H]2N1Cc1ccc(C)s1`, -1.21% (inactive). Consider `C=CCn1c(P(C)(=O)O)nc2ccccc21`, for which the inhibition is 1.11% (inactive) and 4.28% (inactive).

As to `CN(C(=O)COC(=O)c1cc(-c2ccco2)nc2ccccc12)C1CCS(=O)(=O)C1` (stereo not given), the inhibition was 4.55% (inactive). In the case of `COc1ccc2oc(=O)c(C(=O)N3CCCC3)cc2c1` it was 27.7% (active); in that of `Cc1nn(C)c(Oc2ccccc2)c1CCNS(=O)(=O)c1ccc(F)cc1`, 28.7% (active). On to `COC(=O)c1ccc2nc(-c3cccc(Br)c3)c(Cc3ccc(OC)cc3C)n2c1`, for which the inhibition was 2.37% (inactive). The value for `COc1ccc(NC(=O)CCC(=O)N2CCN(S(=O)(=O)c3ccc(C)cc3)CC2)c(OC)c1` was -0.33% (inactive); that for `Cc1ccc(S(=O)(=O)N2CC(=O)Nc3ccccc32)cc1C` was -0.25% (inactive); that for `O=C(NC1CC2CCCC(C1)N2C(=O)N1CCCCC1)C1CCCCC1` (stereo not given) was 2.38% (inactive).

With `O=C(NC(=S)Nc1ccccc1C(=O)O)c1ccc(-c2ccc(Br)cc2)o1`, the inhibition is 10.4% (inactive). `OC(COCCC12CC3CC(CC(C3)C1)C2)CN1CCCCC1` (stereo not given): the inhibition is -2.2% (inactive). `Cc1ccc(S(=O)(=O)N2CCN(C(=O)Cc3sc(C)nc3-c3ccc(F)cc3)CC2)c(C)c1`: the inhibition was -0.33% (inactive). In the case of `CCCc1cc(=O)oc2c(C)c(OCC(=O)N3CCC(C(=O)O)CC3)ccc12` it was 44.1% (active).
